Most compounds without a hit are left out; they make up all but 1.3% or so of the library.
Pin1 inhibitor = inhibitors of human Pin1. Pin1 FP peptide displacement, HiFluor488, 10 min. Potency, µM (series often up to 115 µM), for inactives: top-dose activity, negative = inhibition, actives largely listed as inhibitors. AID 504891. 390,000 tested, 0.009% active. Q13526; active means well fitted inhibition curve with a large enough effect in the polarisation, with a control signal flat, not every such curve was filed as active; inconclusive means small, poorly fitted or top-dose-only effect, or effect the other way, or a change in a side signal; inactive means no such curve, though single readings can be large or run the other way; the % refers to the polarisation; further: potency means the concentration at half of the fitted maximal effect
Target sequence (Q13526 whole entry, looked up): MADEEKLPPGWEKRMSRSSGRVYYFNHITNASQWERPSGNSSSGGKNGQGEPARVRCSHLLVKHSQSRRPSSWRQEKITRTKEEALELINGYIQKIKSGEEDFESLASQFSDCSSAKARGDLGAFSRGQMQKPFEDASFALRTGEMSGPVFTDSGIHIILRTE
rTrxR1 inhibitor = rat TrxR1 inhibition; AID 588453; O89049; recombinant rTrxR1, NADPH fluorescence consumption, selenite substrate; Potency, µM (titrated, usually from 114 µM), for inactives: at the highest dose activity change, negative = inhibition, usual class: inhibitors; 390,000 tested, 1% active; further: potency means the concentration at half of the fitted maximal effect; nearly all actives have a fitted effect of over 65% in size
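Rat TrxR1 (90 nM in the dispensed reagent) was pre-reduced with 400 uM NADPH for 5 min at room temperature, then incubated with compound for 15 min. After 400 uM selenite was added, NADPH fluorescence (Ex 340/Em 450 nm) was followed for 8 min.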
GCN5L2 inh = GCN5L2 (KAT2A) acetyltransferase inhibition. 390,000 tested, 0.21% active. GCN5L2 HAT assay, ThioGlo1 CoA-SH fluorescence. Q92830. Potency, µM (titrated, usually from 58.9 µM), without a hit: at the top dose activity change, negative = inhibition, most hits filed as inhibitors; further: potency means the concentration at half of the fitted maximal effect
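Enzyme at 20nM final was mixed with library compounds for 15 min at room temperature. Peptide H3(1-25) at 75uM, acetyl-CoA at 70uM and ThioGlo1 at 50uM were then added. Plates were read immediately and after 20 min (Ex340nm/Em540nm).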
GALK inhibitor = galactokinase (human) inhibition; Potency, µM (series often up to 57.5 µM), inactives show at the top dose activity change, negative = inhibition, usual class: inhibitors; AID 1868; 270,000 tested, 0.007% active; Purified GALK, Kinase-Glo residual ATP luminescence; further: potency means the concentration at half of the fitted maximal effect
Target sequence (P51570 whole entry, looked up): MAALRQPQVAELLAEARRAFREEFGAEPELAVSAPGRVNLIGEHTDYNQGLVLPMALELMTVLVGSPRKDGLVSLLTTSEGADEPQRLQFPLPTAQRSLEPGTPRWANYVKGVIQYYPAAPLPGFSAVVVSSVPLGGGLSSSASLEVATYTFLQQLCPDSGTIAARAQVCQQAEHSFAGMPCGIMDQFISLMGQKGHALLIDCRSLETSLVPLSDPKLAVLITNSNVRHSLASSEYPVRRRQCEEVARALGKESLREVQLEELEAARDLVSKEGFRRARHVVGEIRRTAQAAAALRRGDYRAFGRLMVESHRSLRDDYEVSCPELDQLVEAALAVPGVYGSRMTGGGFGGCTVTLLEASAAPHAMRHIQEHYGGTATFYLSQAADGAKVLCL
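Kinase-Glo Plus luminescence measured ATP left after a 1 h room-temperature reaction. The reaction used 5 nM GALK, 100 uM galactose and 35 uM ATP at pH 8.0 (20 mM HEPES, 5 mM MgCl2, 60 mM NaCl, 1 mM DTT, 0.01% BSA).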
TrxR1 substrate = substrates of rat thioredoxin reductase 1; purified TrxR1 substrate turnover, NADPH consumption readout; Potency, µM (top dose mostly 114 µM), for inactives: top-dose activity change, negative = substrate turnover; 390,000 tested, 0.01% active; AID 588456; further: potency means the concentration at half of the fitted maximal effect; nearly all actives have a fitted effect of over 50% in size
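Rat TrxR1, dispensed at 90 nM, was prereduced with 400 uM NADPH (final) for 5 min at ~22 deg C, then incubated with compound 15 min before 400 uM selenite. A first-read NADPH fluorescence drop versus no-compound background flagged substrates.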
Giardia killer = kills Giardia lamblia; Giardia lamblia trophozoite viability; activity change, % at 7.66 µM, hits read low; 340,000 tested, 0.15% active; in the data active means activity change below about -80%; inconclusive means between about -30% and that limit;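 further: parasites exposed to compound for two days anaerobically before the ATP read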
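Anaerobic 48 hrs incubation at 37 deg C of 100 trophozoites/well with test compounds; ATPLite 1-Step luminescence, 15-30 min RT, reports cellular ATP as viability.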
* = called active by the depositor; ? = inconclusive; · = no result shown; [ ] = remark or other dose. Unless noted, the call rests on the fitted dose curve; in most records, active means well fitted curve in the direction sought with a large enough effect; inconclusive means small, poorly fitted or top-dose-only effect, or another doubt; inactive means no such curve, though single readings can be large; an effect the other way counts as inactive or inconclusive. On the % scale 0 is the no-effect control and ±100 the full control effect.

SMILES | Pin1 inhibitor | rTrxR1 inhibitor | GCN5L2 inh | GALK inhibitor | TrxR1 substrate | Giardia killer
O=[N+]([O-])c1ccc(Nc2ccccn2)c([N+](=O)[O-])c1 | -2% | 20% | -29% | 4% | 2% | -18
CSc1nnc(NC(=O)c2nc(S(=O)(=O)Cc3cccc(C)c3)ncc2Cl)s1 | 2% | ? | 2% | -11% | -4% | -1
O=C(NC1CCCC1)c1ccc2nc(-c3ccco3)c(-c3ccco3)nc2c1 | · | 3.2µM* | -20% | -3% | 9%[57.1 µM] | 3
O=C(c1ccccc1NS(=O)(=O)c1ccccc1[N+](=O)[O-])N1CCOCC1 | -5% | -15% | 36% | 0% | -15% | -8
CN1c2cccc3cccc(c23)N(C)C1(C)C | -2% | -32% | -22% | 0% | 238% | 5
CN1CCc2cccc3c2[C@@H]1Cc1ccc(O)c(O)c1-3 | -10% | 14µM* | -12% | 6% | 11% | 9
COc1ccc(S(=O)(=O)N2CCCCCC2)cc1C(=O)Nc1ccccn1 | 4% | 6% | -9% | -4% | 5% | 1
CCc1oc2ccccc2c1C(=O)c1cc(I)c(O)c(I)c1 | · | · | 8.9µM* | · | · | ·
O=C(Nc1cccc(S(=O)(=O)NC2=NCCCCC2)c1)c1cc(-c2ccco2)nc2ccccc12 | ? | 50µM* | ? | -6% | 13% | 12
Cc1cnc([N+](=O)[O-])n1CCOC(=O)c1cccc(F)c1 | 2% | 3%[57.1 µM] | -5% | · | 2%[57.1 µM] | -81*
CC1CCCCC1NC(=O)NC(=O)CCl (stereo not given) | 11% | 40µM* | -8% | 1% | 5% | -16
Cc1ccc(Sc2cc(NCCCO)c([N+](=O)[O-])c3nonc23)cc1 | -16% | 13µM* | 8% | -2% | 5% | 4
CC(=O)Nc1ccccc1-c1ccccc1[N+](=O)[O-] | -1% | 6%[2.29 µM] | · | · | 4%[2.29 µM] | -22
O=C(/C=C/c1ccco1)NCCc1ccccc1 | 1% | ? | -2% | 0% | -4% | -8
CC(=O)c1ccc(OCCCC(=O)Nc2cccc(S(=O)(=O)N3CCCCC3)c2)cc1 | 0% | 23% | -6% | · | 4% | 3
Nc1nc(-c2ccccc2)c(CCCOc2ccc(NC(=O)CBr)cc2)c(=O)[nH]1 | 8% | 45µM* | · | · | -5% | 7
COc1ccc(C(C)=O)cc1COc1ccccc1[N+](=O)[O-] | 2% | 35µM* | -6% | 1% | -11% | -4
COc1ccc(C2C3C=CCCC3(C)C(=O)N2Cc2ccccc2)cc1Cl (stereo not given) | 10% | -5% | · | · | -8% | -7
Clc1cccc[n+]1CCc1ccccc1 | · | 45µM* | · | · | 8% | ·
CCC(C)S(=O)(=O)c1oc(-c2ccc(F)cc2)nc1S(=O)(=O)c1ccc(F)cc1 (stereo not given) | ? | 2µM* | -7% | · | 12% | ·
CCCCN1C(=O)CC(Sc2ccccc2C(=O)O)C1=O (stereo not given) | -1% | 16µM* | -7% | -4% | -3% | -4
Cc1cc2c(s1)c1cnn(Cc3ccc(F)c(Cl)c3)c(=O)c1n2C | 0% | · | · | · | · | ·
Cc1ccc(/C=C2\C(=O)Nc3ccccc32)o1 | 0% | 18µM* | 5% | -1% | 1% | -21
COc1ccc(NC(=S)Nc2cccc([N+](=O)[O-])c2)cc1 | -11% | 18µM* | 0% | 2% | -6% | -9
O=C(N/N=C/c1ccc(-c2ccc([N+](=O)[O-])cc2)o1)C(O)c1ccccc1 (stereo not given) | ? | 9%[57.1 µM] | -6% | -3% | -12%[57.1 µM] | 51
SMILES | Pin1 inhibitor | rTrxR1 inhibitor | GCN5L2 inh | GALK inhibitor | TrxR1 substrate | Giardia killer
CC(=O)OCCCNc1cc(Sc2ccc(Cl)cc2)c2nonc2c1[N+](=O)[O-] | 4% | 3.2µM* | 7% | -2% | -14% | 18
CC(=O)N(C1CC(C)C(C#N)(C#N)C1(C#N)C#N)N(C)C (stereo not given) | -17% | 1.6µM* | 4% | -1% | 12%[57.1 µM] | 1
O=C(/C=C/c1cccc([N+](=O)[O-])c1)c1ccc([N+](=O)[O-])o1 | -11% | 1.1µM* | · | · | -5% | 9
Cc1cc(NC(=O)c2cc(-c3ccccc3C)nc3ccccc23)no1 | -13% | 17% | -4% | 2% | 9% | 7
O=C(NCCc1ccccc1)c1ccc2c(c1)OCCCO2 | -2% | 19% | -2% | 10% | 5% | -89*
COC(=O)C(NS(=O)(=O)CCl)C(C)C (stereo not given) | -6% | 11% | · | · | 5% | 14
N#Cc1cc(Oc2cccc3cccnc23)c(-n2nnc3ccccc32)cc1C#N | ? | 71µM* | -27% | 3% | -3% | 2
CC(C)c1ccc(/C=C/C(=O)Nc2nn[nH]n2)cc1 | · | · | -7% | 3% | · | ·
Cc1ccc(C)c(S(=O)(=O)c2cn(Cc3ccccc3)c3cc(F)c(F)cc3c2=O)c1 | ? | 10% | -1% | · | -1% | ·
Cc1ccc(NC(=O)CN(C)Cc2c(O)ccc3ccccc23)cc1 | -4% | 14µM* | -10% | -2% | 9% | 9

Screens from PubChem BioAssay.
